Consider five compounds from ChEMBL document CHEMBL3988442, “University of Dundee, Small-Polar-MMV Screening Library” (2021).

The structures appear in SMILES notation. For some assays here: Potency and affinity values are given separately.

Assay [1] addresses Protein translocase subunit SecA (Escherichia coli (strain K12)) (UniProt P10408). The assay can be described thus: Assay to Identify E. coli SecA ATPase Inhibitors. The format is functional. On the set-up: scale not given: direction of the effect not stated beside the values. The following applies: 30 µM.
Assay [2] has as its target T1, Ubiquitin-activating enzyme e1, putative (Leishmania donovani (strain BPK282A1)) (UniProt E9BSI1).
T1 sequence (whole entry): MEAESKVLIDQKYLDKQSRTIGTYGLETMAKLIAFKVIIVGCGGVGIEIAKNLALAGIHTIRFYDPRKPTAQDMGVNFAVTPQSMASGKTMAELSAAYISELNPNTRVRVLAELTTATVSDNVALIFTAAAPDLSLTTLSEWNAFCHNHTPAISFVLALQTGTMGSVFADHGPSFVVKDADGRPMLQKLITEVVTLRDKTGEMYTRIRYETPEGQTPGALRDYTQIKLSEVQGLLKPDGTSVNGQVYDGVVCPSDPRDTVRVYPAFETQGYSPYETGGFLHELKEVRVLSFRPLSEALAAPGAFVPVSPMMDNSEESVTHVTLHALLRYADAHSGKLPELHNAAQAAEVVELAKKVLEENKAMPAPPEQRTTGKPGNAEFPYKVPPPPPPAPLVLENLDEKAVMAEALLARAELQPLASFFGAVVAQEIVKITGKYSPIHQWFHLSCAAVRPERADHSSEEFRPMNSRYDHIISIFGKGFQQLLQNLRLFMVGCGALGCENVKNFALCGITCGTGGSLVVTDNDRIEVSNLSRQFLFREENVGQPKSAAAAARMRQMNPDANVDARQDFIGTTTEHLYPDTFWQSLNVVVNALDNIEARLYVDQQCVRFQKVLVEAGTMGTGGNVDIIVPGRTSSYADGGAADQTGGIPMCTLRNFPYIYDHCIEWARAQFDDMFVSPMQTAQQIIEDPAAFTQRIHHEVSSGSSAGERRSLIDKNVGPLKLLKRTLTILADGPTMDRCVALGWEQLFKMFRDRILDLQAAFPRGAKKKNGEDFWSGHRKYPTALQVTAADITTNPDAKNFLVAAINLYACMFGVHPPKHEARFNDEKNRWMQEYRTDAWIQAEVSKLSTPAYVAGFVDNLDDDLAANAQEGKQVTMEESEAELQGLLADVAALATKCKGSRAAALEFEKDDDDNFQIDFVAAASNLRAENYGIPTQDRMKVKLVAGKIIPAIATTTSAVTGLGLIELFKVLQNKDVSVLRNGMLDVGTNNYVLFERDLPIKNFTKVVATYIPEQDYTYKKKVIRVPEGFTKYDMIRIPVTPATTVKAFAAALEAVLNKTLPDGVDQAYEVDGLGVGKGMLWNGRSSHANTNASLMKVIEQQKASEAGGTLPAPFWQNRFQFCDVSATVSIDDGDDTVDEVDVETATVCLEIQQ
The assay can be described thus: Leishmania donovani Ubiquitin Activating Enzyme (LdE1). It is filed as functional. On the set-up: scale not given: direction of the effect not stated beside the values. The following applies: 30 µM.

The target in assay [3] is AMP-activated protein kinase, AMPK (Homo sapiens) (UniProt P54646+O43741+P54619+Q9UGJ0+Q9Y478+Q13131+Q9UGI9). The experiment in a line: AMP-dependent Kinase enzyme assay. An in vitro enzyme assay that detects ADP turnover that is directly proportional to AMPK activity. This uses naive AMPK that is activated during the assay with MK-8722. It is filed as functional. On the set-up: scale not given: direction of the effect not stated beside the values. The following applies: 30 µM.

The target in assay [4] is Sialic acid-binding Ig-like lectin 9 (Homo sapiens) (UniProt Q9Y336). The assay can be described thus: Hs-Siglec9 ALPHAscreen SOP 20170721. On the set-up: scale not given: direction of the effect not stated beside the values. The settings on record: 10 µM. In general terms: In Alpha technology, singlet oxygen from a donor bead excites a nearby acceptor bead.
Sialic acid-binding Ig-like lectin 9 (Homo sapiens), sequence (Q9Y336 whole entry): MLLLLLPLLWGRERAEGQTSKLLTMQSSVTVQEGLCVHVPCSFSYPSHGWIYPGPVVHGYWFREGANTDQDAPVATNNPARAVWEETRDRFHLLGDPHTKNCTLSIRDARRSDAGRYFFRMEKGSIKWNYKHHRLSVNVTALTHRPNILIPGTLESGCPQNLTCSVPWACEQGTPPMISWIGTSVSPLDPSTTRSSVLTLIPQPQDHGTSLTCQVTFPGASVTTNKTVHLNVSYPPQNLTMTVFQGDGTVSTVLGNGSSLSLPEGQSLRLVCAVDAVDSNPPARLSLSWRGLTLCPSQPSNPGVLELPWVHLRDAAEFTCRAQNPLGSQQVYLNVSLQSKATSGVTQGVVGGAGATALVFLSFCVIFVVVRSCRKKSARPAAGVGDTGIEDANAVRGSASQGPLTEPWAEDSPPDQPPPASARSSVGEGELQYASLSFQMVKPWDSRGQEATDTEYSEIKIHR
The next assay deals with Trypanosoma cruzi. The experiment in a line: Trypanosoma cruzi phosphomannomutase and mannose-1-phosphate guanylyltransferase assay. The format is functional. On the set-up: scale not given: direction of the effect not stated beside the values. The following applies: 10 µM.
For assay [5], the target named is T2, Arginase-2, mitochondrial (Homo sapiens) (UniProt P78540).
T2 sequence (whole entry): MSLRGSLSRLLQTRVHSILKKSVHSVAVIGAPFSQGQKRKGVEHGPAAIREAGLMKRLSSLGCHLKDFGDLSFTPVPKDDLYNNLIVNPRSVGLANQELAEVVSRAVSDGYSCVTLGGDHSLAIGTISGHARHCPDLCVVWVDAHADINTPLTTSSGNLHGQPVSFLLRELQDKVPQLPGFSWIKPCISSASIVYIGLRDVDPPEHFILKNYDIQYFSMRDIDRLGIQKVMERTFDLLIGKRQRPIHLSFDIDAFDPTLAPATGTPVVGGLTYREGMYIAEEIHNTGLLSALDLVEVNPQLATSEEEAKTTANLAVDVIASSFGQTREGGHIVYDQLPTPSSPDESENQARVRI
The assay can be described thus: in vitro enzyme assay to detect the production of urea directly proportional to the activity of Arginase II. The format is functional. Further details: scale not given: in the data most compounds retested in dose-response had high values.

Assay [6] addresses T3, Proteasome subunit beta (Trypanosoma cruzi) (UniProt O96673).
T3 sequence (whole entry): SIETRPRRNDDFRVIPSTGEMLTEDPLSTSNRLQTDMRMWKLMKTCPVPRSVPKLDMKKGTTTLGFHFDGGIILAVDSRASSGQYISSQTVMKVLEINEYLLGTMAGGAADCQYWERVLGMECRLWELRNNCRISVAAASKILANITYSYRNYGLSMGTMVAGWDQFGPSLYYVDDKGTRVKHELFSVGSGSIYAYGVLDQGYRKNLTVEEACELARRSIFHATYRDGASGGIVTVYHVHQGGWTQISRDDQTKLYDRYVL
The assay can be described thus: Trypanosoma cruzi proteasome chymotrypsin-like activity (TcProtChymo) assay. The following applies: 9.37 µM. It is filed as functional. On the set-up: scale not given: in the data most compounds retested in dose-response had high values.

The species named for a further assay is Homo sapiens. The experiment in a line: To identify inhibition of the IFN signalling (Jak-Stat) pathway via expression of an eGFP reporter gene under the control of an IFN-stimulated response element (ISRE) containing MxA promoter. The format is functional. Further details: scale not given: direction of the effect not stated beside the values. The following applies: 30 µM. In general terms: A reporter such as luciferase makes a cellular process visible.

For assay [7], the target named is T4, Tyrosyl-tRNA synthetase, putative (Trypanosoma cruzi (strain CL Brener)) (UniProt Q4DSP6).
T4 sequence (whole entry): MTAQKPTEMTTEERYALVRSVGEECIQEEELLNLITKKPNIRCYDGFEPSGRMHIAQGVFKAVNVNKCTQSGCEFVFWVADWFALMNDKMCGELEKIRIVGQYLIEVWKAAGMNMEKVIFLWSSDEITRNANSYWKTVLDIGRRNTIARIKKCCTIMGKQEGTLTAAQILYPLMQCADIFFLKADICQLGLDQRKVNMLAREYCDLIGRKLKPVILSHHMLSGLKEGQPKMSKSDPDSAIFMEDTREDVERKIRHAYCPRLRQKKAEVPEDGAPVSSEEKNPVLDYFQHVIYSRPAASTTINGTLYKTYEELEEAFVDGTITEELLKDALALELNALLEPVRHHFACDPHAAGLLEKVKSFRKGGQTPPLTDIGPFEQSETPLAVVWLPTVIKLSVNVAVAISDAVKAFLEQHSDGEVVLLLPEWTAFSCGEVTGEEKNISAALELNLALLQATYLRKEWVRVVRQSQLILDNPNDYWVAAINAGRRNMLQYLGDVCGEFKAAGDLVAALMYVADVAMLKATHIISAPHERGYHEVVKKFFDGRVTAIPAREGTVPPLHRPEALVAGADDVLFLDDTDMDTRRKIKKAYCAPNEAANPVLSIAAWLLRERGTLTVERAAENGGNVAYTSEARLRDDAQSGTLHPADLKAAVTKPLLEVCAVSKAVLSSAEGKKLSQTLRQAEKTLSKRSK
The assay can be described thus: Trypanosoma cruzi tyrosyl tRNA synthetase (TcYRS) _High Tyrosine SOP. It is filed as functional. On the set-up: scale not given: in the data most compounds retested in dose-response had high values. The following applies: 30 µM.

For assay [8], the target named is T4, Tyrosyl-tRNA synthetase, putative (Trypanosoma cruzi (strain CL Brener)). The assay can be described thus: Trypanosoma cruzi tyrosyl tRNA synthetase (TcYRS) SOP. The following applies: 30 µM. The format is functional. On the set-up: scale not given: direction of the effect not stated beside the values.
Assay [9] deals with Chromo domain-containing protein 1 (Saccharomyces cerevisiae (strain ATCC 204508 / S288c) (Baker's yeast)) (UniProt P32657). The experiment in a line: ScCHD-1 Enzyme Inhibition Assay. Further details: scale not given: in the data most compounds retested in dose-response had high values. The settings on record: 30 µM. The format is functional.
Chromo domain-containing protein 1 (Saccharomyces cerevisiae (strain ATCC 204508 / S288c) (Baker's yeast)), sequence (P32657 whole entry, the tested form may be a part): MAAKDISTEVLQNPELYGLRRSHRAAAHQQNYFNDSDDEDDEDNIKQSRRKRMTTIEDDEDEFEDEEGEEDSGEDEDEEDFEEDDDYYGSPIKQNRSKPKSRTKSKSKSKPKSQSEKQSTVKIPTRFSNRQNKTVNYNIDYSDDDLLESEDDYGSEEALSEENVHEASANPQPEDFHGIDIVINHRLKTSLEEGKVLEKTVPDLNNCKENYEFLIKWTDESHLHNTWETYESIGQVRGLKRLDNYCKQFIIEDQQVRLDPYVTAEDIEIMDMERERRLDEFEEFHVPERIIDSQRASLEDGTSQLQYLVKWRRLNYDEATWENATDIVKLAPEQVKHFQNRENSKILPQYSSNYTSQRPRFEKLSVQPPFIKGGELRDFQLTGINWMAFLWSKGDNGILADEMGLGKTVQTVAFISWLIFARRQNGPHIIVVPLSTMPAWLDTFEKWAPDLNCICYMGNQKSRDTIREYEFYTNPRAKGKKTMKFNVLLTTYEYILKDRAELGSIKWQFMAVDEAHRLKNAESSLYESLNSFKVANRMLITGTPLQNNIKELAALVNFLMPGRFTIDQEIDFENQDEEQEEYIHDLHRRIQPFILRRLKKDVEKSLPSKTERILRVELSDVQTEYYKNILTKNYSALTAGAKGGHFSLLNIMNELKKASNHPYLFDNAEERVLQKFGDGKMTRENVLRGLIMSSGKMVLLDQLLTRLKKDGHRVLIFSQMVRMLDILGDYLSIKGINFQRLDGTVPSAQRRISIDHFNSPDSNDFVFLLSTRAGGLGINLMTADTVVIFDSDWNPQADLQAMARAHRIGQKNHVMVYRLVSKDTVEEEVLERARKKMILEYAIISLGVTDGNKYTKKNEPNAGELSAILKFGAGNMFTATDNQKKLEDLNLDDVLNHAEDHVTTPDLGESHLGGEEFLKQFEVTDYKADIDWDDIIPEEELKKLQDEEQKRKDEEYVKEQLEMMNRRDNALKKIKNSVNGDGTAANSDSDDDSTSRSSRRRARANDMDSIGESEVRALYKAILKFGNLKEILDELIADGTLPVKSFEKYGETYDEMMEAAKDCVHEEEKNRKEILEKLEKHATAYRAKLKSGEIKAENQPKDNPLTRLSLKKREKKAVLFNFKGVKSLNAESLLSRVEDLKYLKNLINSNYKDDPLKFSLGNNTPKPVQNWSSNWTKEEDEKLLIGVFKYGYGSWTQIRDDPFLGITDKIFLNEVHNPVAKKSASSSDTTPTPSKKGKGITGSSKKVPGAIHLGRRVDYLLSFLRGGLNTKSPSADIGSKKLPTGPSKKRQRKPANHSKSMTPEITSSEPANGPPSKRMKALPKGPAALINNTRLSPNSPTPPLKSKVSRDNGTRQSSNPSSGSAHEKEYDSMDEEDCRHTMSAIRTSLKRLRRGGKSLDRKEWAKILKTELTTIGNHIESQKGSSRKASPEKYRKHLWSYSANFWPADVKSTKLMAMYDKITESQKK
Assay [10] deals with T5, Methionyl-tRNA synthetase, putative (Leishmania donovani (strain BPK282A1)) (UniProt E9BF75).
T5 sequence (whole entry): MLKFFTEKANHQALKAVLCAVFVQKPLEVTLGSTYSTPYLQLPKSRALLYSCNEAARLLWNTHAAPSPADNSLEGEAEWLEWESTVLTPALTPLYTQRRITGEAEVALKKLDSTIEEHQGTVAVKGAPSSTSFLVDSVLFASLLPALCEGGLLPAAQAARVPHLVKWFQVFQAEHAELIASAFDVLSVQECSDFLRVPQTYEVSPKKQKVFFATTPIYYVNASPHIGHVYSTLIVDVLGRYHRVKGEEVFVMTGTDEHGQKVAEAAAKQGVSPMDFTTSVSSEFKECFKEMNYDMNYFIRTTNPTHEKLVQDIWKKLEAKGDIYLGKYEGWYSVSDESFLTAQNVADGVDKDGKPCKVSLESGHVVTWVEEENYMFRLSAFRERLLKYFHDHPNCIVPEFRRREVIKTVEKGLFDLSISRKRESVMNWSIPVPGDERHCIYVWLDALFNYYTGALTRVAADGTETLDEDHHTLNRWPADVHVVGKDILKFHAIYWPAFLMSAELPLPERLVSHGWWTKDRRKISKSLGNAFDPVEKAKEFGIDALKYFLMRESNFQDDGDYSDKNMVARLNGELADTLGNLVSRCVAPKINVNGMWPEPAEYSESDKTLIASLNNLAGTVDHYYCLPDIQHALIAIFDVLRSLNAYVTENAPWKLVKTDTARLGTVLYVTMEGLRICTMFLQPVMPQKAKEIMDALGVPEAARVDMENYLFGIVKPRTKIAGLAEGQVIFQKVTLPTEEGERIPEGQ
The experiment in a line: Leishmania donovani Methionine tRNA synthetase (LdMetRS):v7. Dose response assay. It is filed as functional. On the set-up: conc 80 nM, time 150 minutes.

Protein translocase subunit SecA (Escherichia coli (strain K12)), sequence (P10408 whole entry): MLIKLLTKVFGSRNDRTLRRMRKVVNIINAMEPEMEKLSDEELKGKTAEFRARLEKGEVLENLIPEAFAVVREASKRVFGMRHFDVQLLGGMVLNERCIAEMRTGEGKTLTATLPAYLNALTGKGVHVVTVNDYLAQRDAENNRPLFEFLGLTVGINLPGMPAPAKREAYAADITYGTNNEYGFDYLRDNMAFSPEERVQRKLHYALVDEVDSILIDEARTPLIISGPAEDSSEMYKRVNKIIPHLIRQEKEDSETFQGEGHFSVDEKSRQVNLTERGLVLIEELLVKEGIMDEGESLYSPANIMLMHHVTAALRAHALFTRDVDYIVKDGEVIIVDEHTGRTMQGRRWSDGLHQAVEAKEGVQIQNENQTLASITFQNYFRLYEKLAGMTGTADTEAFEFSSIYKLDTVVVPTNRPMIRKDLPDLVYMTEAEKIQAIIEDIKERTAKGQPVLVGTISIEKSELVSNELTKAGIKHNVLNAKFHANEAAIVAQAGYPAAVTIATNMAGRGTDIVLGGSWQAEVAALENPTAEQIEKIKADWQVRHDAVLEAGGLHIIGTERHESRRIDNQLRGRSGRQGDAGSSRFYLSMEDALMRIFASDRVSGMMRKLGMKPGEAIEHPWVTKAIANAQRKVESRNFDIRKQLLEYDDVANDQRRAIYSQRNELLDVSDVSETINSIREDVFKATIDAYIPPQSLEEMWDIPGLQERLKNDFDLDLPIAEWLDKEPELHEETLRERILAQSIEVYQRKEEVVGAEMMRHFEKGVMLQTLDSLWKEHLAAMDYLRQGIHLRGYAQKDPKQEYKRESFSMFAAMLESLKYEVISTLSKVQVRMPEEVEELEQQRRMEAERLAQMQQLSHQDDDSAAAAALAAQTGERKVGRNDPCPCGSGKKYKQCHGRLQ

Turning to `Cc1nn(CCO)c(C)c1CNC1CCC(C)(C)c2ccccc21` (configuration not stated), the Percent Effect is -3.92% in assay [1]; 8% in assay [2]; -5.82% in [3]; 14.7% in assay [4]; 7.3% in the assay on Trypanosoma cruzi; 2.7% in assay [5] (30 µM). Also, the Percent Effect in assay [5] (33.3 µM) was 9.38%; in assay [6], 9.42%; in the assay listed under Homo sapiens, 23.6%; in [7] it was 1.64%; in assay [8], 13.6%; in [9] it was -6.8%.
Turning to `CC1CCN(S(=O)(=O)c2cccn(CC(=O)NC3CCCC3)c2=O)CC1`, the Percent Effect in assay [1] was -2.96%; in [2], 5.48%; in [3], -5.65%; in assay [4], -2%; with Trypanosoma cruzi it was -5.68%; in assay [5] (30 µM), 2.7%. Further, the Percent Effect is 0.455% in assay [5] (33.3 µM); 17.2% in assay [6]; 4.13% in the assay filed under Homo sapiens; 3.23% in assay [7]; 10% in assay [8]; -2.6% in [9].
Regarding `O=C(CCC1CCCC1)N1CCC(c2ncc3c(n2)CCNC3)CC1`, the PXC50 in assay [10] (MAX_EFFECT 18.13380282) and in assay [10] (MAX_EFFECT 20.42755344) was < 4 each time. Besides, the Percent Effect in assay [1] was -7.04%; in [2], 14.9%; in assay [3] it was 0.0771%; in assay [4] it was 5.51%; in the assay with Trypanosoma cruzi it was 2.57%; in assay [5] (33.3 µM) it was -6.26%. In addition, the Percent Effect in assay [6] was 8.42%; in the assay filed under Homo sapiens, 31.7%; in assay [7] it was 10.8%; in assay [8] it was 19.5%; in assay [9], -23.3%.
On to `Cn1cc(CN2CCC(F)(F)C3(CCN(c4cnccn4)C3)C2)cn1` (configuration not stated), for which the PXC50 in assay [10] (MAX_EFFECT 6.650831354) and in [10] (MAX_EFFECT 15.31690141) was < 4 in each case. For the same compound, the Percent Effect in [1] was -4.19%; in assay [2], 2.7%; in [3], 6.66%; in assay [4], -1.14%; in the assay on Trypanosoma cruzi it was 0%; in assay [5] (33.3 µM) it was 4.17%. Further, the Percent Effect in assay [6] was -3.47%; in the assay filed under Homo sapiens, 5.63%; in [7] it was 8.91%; in assay [8], 8.54%; in assay [9], -4.16%.
With `Cn1cc(CN2C[C@@H]3COC[C@]3(C(=O)NCc3ccccn3)C2)cn1`, the Percent Effect is -3.43% in assay [1]; 5.33% in assay [2]; 0.406% in assay [3]; 6.2% in [4]; 0.772% in the assay on Trypanosoma cruzi; -0.54% in [5] (30 µM). Moreover, the Percent Effect in [5] (33.3 µM) was -54.3%; in assay [6] it was 4.62%; in the assay listed under Homo sapiens, -8.11%; in [7], 2.08%; in assay [8], 2.5%; in [9] it was -5.35%.
